An excerpt weighted towards active compounds, which were near 2.3% of everything screened.
TAG inh = inhibitors of triacylglycerol accumulation. inhibition, % at 12.5 µM. hit rate 0.66% among 230,000. H9c2 cells, Nile Red lipid (TAG) fluorescence; cells loaded with 200 µM oleic acid. AID 651582;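 active means pattern-corrected inhibition of lipid staining of at least 50% with the nuclear-stain viability signal not falling by more than 50%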
697 NFkB inh = lowers PMA/ionomycin-induced NF-kB signal in 697 B cells; hit rate 0.33% among 330,000; AID 435022; inhibition, % at 4 µM; 697 B-cell NF-kB luciferase reporter, 16 h; in the data active means inhibition above about 35%
Gli-Sufu antag = antagonists of Gli-Sufu signaling; Sufu-KO-LIGHT fibroblasts, Gli luciferase reporter luminescence; inhibition, % at 5 µM; hit rate 0.74% among 340,000;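 active means inhibition above about 55%, limit read from the data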
Shn3 3UTR inh = inhibitors of Schnurri-3 3'UTR reporter in osteoblasts | AID 588674 | inhibition, % at 12.5 µM | Clone20 osteoblast Shn3 3'UTR firefly luciferase, 24 h | hit rate 0.52% among 360,000;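 active means mean inhibition of at least 75% with every replicate also reaching 75%; inconclusive means mean inhibition at least 75% but some replicate below; inactive means mean inhibition below 75%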
aSyn UTR inh = 5' untranslated region of α-synuclein, MLPCN primary screen; inhibition, % (tested at 7.5 µM); alpha-synuclein 5'UTR reporter, inhibitor activity; AID 1813; hit rate 0.82% among 300,000; in the data active means inhibition above about 60%; inconclusive means no clear call, values can overlap the other calls;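 further: H4 neuroglioblastoma cells stably carrying SNCA 5'UTR luciferase fusion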
Jurkat NFkB inh = lowers PMA/ionomycin-induced NF-kB signal in Jurkat cells | inhibition, % at 4 µM | hit rate 0.53% among 330,000 | AID 435003 | PMA/ionomycin-induced NF-kB luciferase reporter, luminescence; in the data active means inhibition above about 50%
Large screens that a line does not name were inactive.

Cc1ccc(S(=O)(=O)N(C)c2ccc(OCC(=O)N3CCCC(C(F)(F)F)C3)cc2)cc1 (stereo not drawn)	none
Cc1ccc(CNc2ccc([N+](=O)[O-])cc2C(N)=O)cc1	none (no result: aSyn UTR inh)
Oc1c(I)cc(I)c2cccnc12	Shn3 3UTR inh 94
COc1ccc(NC(=O)c2ccccn2)cc1	aSyn UTR inh 75 (no result: TAG inh)
O=C(NCC1OCCc2ccccc21)c1ccc(NC(=O)c2ccc(Cl)cc2)cc1 (stereo not drawn)	aSyn UTR inh 79 (no result: TAG inh)
Cc1occc1C(=O)N1CCCC(Nc2ccc(F)cc2)C1 (stereo not drawn)	none
CCCC(=O)NC(c1ccc(Cl)cc1Cl)c1ccc2cccnc2c1O (stereo not drawn)	Gli-Sufu antag 89.3, Shn3 3UTR inh 92.4, aSyn UTR inh 64.3 (no result: TAG inh)
C(=NNc1ccc2ccccc2n1)c1ccccn1	Shn3 3UTR inh 92 (no result: TAG inh, 697 NFkB inh, Gli-Sufu antag, aSyn UTR inh, Jurkat NFkB inh)
O=[N+]([O-])c1ccc(O)c(/C=N/Nc2ccccn2)c1	Gli-Sufu antag 72.0, aSyn UTR inh 95.2 (no result: TAG inh, 697 NFkB inh, Jurkat NFkB inh)
Nc1nc(NCc2ccccc2)nc(NCc2ccccc2)c1[N+](=O)[O-]	none (no result: TAG inh)
CN(C)c1ccc(/C=C/c2ccc3c4ccccc4ccc3[n+]2-c2ccccc2)cc1	TAG inh 66.9, Gli-Sufu antag 91.7, Shn3 3UTR inh 93.0 (no result: 697 NFkB inh, aSyn UTR inh, Jurkat NFkB inh)
O=C(/C=C/c1ccncc1)c1ccc2c(c1)OCCO2	none
CC(=O)CSc1nnc(-c2ccco2)n1-c1ccccc1	none (no result: TAG inh)
Cc1cc(NC(=O)CSc2nc3c(c(=O)n2C)SCC3)no1	none
Cc1cc(C(=O)N/N=C/c2cc(N=Nc3ccccc3)ccc2O)n[nH]1	Shn3 3UTR inh 87, aSyn UTR inh 66 (no result: TAG inh, 697 NFkB inh, Jurkat NFkB inh)
OCC1OC(n2cnc3ncccc32)C(O)C1O (stereo not drawn)	none (no result: TAG inh, 697 NFkB inh, Gli-Sufu antag, aSyn UTR inh, Jurkat NFkB inh)
CCC(C)n1c(SCC(=O)Nc2cc(C(C)(C)C)nn2-c2ccccc2)nc2ccccc2c1=O (stereo not drawn)	none
COc1ccc(C(C)=NNC(=O)c2cccc(S(=O)(=O)N3CCCC3)c2)cc1	none (no result: aSyn UTR inh)
COc1ccc(-n2c(C)cc(C(=O)CSc3ccc(NC(C)=O)cc3)c2C)cc1	none (no result: TAG inh)
Cc1cc2c(cc1C)C(c1ccccc1F)CC(=O)N2 (stereo not drawn)	none
Cc1ccc(-c2nc(NC(=O)c3nn(C)cc3[N+](=O)[O-])sc2C)cc1	Shn3 3UTR inh 93.1, aSyn UTR inh 99.4 (no result: TAG inh)
Clc1ccc2nc(C3CCN(Cc4nnnn4C4CCCCC4)CC3)[nH]c2c1	none
CCC(=O)OCCNc1cc(Sc2nc3ccccc3[nH]2)c2nonc2c1[N+](=O)[O-]	Shn3 3UTR inh 95.7 (no result: TAG inh, 697 NFkB inh, aSyn UTR inh, Jurkat NFkB inh)
COc1cc(/C=C(\C#N)c2nc3ccccc3[nH]2)ccc1OC(=O)c1ccco1	none
O=C(NOCc1cscn1)Nc1ccccc1	none (no result: 697 NFkB inh, aSyn UTR inh, Jurkat NFkB inh)
Cc1cccc(-n2ncc3c2CCCC3NC(=O)C2(C(N)=O)CC2)c1C (stereo not drawn)	Gli-Sufu antag 63.2 (no result: TAG inh)
O=c1c(=NNc2ccccc2Cl)c(=O)c2ccccc12	none (no result: TAG inh, 697 NFkB inh, aSyn UTR inh, Jurkat NFkB inh)
Cc1c(NC=C(C#N)C#N)c(=O)n(-c2ccccc2)n1C	none
O=C(Nc1ccc(NC(=O)c2ccco2)nc1)c1ccco1	none
CCCOc1ccc(C(=O)Nc2ccc(NC(=O)c3cccs3)cc2)cc1	none (no result: TAG inh)
Cc1ccn2c(Nc3ccccc3)c(-c3ccccn3)nc2c1	none
COc1ccccc1N1C(=O)CC(N(O)c2ccccc2)C1=O (stereo not drawn)	none
O=C(O)C[C@H](O)C[C@H](O)/C=C/c1c(C2CC2)nc2ccccc2c1-c1ccc(F)cc1	aSyn UTR inh 104 (no result: TAG inh, 697 NFkB inh, Gli-Sufu antag, Shn3 3UTR inh, Jurkat NFkB inh)
CCc1ccc(-c2cn3nc(C)c(C)nc3n2)cc1	aSyn UTR inh 87 (no result: TAG inh)
CC(C)(C)n1ncc2c(=O)n(CC(=O)c3ccccc3)cnc21	none
COc1ccc(CNC(=O)C(=O)NCCC2CCCCN2S(=O)(=O)c2ccccc2)cc1 (stereo not drawn)	none
CC1=NOC(=O)/C1=C\c1ccc(-c2ccccc2Br)o1	Shn3 3UTR inh 91 (no result: 697 NFkB inh, Jurkat NFkB inh)
CC1(C)Cc2c(sc3nc(SCC(=O)NCc4ccco4)n(-c4ccccc4)c(=O)c23)CS1	none
Cc1ccc(C(=O)c2cc([N+](=O)[O-])ccc2N2CCOCC2)cc1	aSyn UTR inh 92.2 (no result: TAG inh, 697 NFkB inh, Jurkat NFkB inh)
Cc1ccc(C(C)(C)C)cc1S(=O)(=O)Nc1nc2ccccc2nc1Cl	none (no result: TAG inh)
NS(=O)(=O)c1ccc(CCNCc2cc(Br)ccc2OCc2ccccc2F)cc1	Shn3 3UTR inh 85.7 (no result: TAG inh, Gli-Sufu antag)
CCOC(=O)Cn1c(S(=O)(=O)Cc2ccccc2Cl)nc(-c2ccccc2)c1-c1ccccc1	Shn3 3UTR inh 88.4, aSyn UTR inh inconclusive (no result: TAG inh)
Cc1cccc(N(CC(=O)N2CCN(c3ccc(F)cc3)CC2)S(C)(=O)=O)c1C	none (no result: TAG inh)
CCc1ccc(OCCNc2cc(N3CCNC(C)C3)ccc2[N+](=O)[O-])cc1 (stereo not drawn)	Shn3 3UTR inh 89 (no result: aSyn UTR inh)
Cc1cccc(N2CCN(C(=O)CSCc3c(C)noc3C)CC2)c1C	Shn3 3UTR inh 84.9 (no result: TAG inh)
COc1ccc(-c2sc3ccccc3c2-c2ccc(OCCN(C)C)cc2)cc1	TAG inh 63 (no result: aSyn UTR inh)
COC(=O)c1ccccc1OS(=O)(=O)N(C)C	none
Cc1ncc(CO)c(/C=N/NC(=O)c2cc3c(s2)CCCC3)c1O	Shn3 3UTR inh 91
Cc1c(C(=O)O)sc2nc(/C=C/c3cccc(O)c3)[nH]c(=O)c12	none (no result: TAG inh)
Cc1csc(NC(=O)c2cn3ccccc3n2)n1	aSyn UTR inh 82
O=C1C(Cl)=C(Nc2ccccc2)C(=O)c2ccccc21	Shn3 3UTR inh 96 (no result: TAG inh, 697 NFkB inh, Jurkat NFkB inh)
O=C(O)c1ccc(N=N/C(=N\Nc2ccc(C(=O)O)cc2)c2ccccc2)cc1	none
CCCCC(CC)CN=C(N)NC(N)=NCCCCCCN=C(N)NC(N)=NCC(CC)CCCC (stereo not drawn)	Gli-Sufu antag 67, Shn3 3UTR inh 97 (no result: aSyn UTR inh)
Cc1nn(-c2ccccc2)c(Cl)c1CN(C(=O)CCl)c1ccc(Cl)cc1	Shn3 3UTR inh 96 (no result: TAG inh, 697 NFkB inh, Jurkat NFkB inh)
Cc1cccc(C)c1N=C1SC(CC(=O)Nc2c(C)cccc2C)C(=O)N1CCc1ccccn1 (stereo not drawn)	aSyn UTR inh 67.2 (no result: TAG inh)
CCCc1nnc(NC(=O)c2nc(S(=O)(=O)Cc3cccc(C)c3)ncc2Cl)s1	Shn3 3UTR inh 93 (no result: TAG inh)
CCN1C(=O)[C@H]2[C@@H](c3ccc(-c4ccc(OC)cc4)cc3)N3CCC[C@@]3(C(=O)OC)[C@H]2C1=O	Shn3 3UTR inh 90
O=C(NCCCCCCNC(=O)OCc1ccccc1)OCc1ccccc1	none (no result: 697 NFkB inh, aSyn UTR inh, Jurkat NFkB inh)
CCS(=O)(=O)c1ccc(N=Nc2ccc(O)c3ncccc23)c(OC)c1	Shn3 3UTR inh 95.3, aSyn UTR inh 78.1
COc1ccc(S(=O)(=O)N2CCOCC2)cc1NC(=O)CCNC(=O)c1ccc(Br)cc1	aSyn UTR inh 76.6
Nc1ccc2cc3[nH]c4cc(N)ccc4c3nc2c1	Shn3 3UTR inh 90.0 (no result: 697 NFkB inh, aSyn UTR inh, Jurkat NFkB inh)
Oc1ccc(/C=N/Nc2ncc(Br)cn2)c(O)c1	none (no result: TAG inh)

From PubChem BioAssay
